{"source": "the supplement of paper PMC10849652", "note": "About 8,800 targets were measured; listed, in parts, are those with a hit and a random draw of the rest. About 0.5% of all pairs of compound and target were hits. Unmarked numbers belong to inactive results.", "data": [{"compound": "NC(=O)Nc1cc(-c2cccc(F)c2)sc1C(=O)N[C@H]1CCCNC1", "assay": "log2 fold change, soluble protein after heating vs DMSO (PISA); higher = thermal stabilisation; K562 lysate, 10 uM; active = over 0.2 and 3.5 SD of the protein, either way, in both replicates (recomputed)", "outline": "(§1)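 Soluble protein was defined as the supernatant remaining after 21,000xg for 90 min, following pooling of heated aliquots and adjustment to 0.5% NP-40 at 4°C. Before that, crude K562 extract at 1 mg/mL protein in PBS pH 7.4 with 1 mM MgCl2 was treated with 10 μM compound for 30 min and heated for 3 min across 48°C-58°C. Quantification used TMTpro 16plex LC-MS/MS with channel sums equalised, and values are log-two fold changes in thermal stability relative to solvent controls from duplicates.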", "values": [{"target": "CACUL1 (UniProt Q86Y37)", "sequence (Q86Y37 whole entry, looked up)": "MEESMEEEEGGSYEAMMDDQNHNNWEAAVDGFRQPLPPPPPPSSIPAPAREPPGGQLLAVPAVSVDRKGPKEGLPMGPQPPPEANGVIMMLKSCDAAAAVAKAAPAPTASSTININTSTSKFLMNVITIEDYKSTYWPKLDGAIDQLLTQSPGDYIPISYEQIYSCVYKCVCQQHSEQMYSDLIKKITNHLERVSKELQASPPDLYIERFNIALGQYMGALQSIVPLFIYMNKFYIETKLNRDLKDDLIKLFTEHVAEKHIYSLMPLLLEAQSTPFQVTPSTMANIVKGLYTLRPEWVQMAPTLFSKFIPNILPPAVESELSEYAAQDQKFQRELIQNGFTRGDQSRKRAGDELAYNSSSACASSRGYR", "log2 fold change": 0.102}, {"target": "CAPNS1 (UniProt K7ES78)", "log2 fold change": -0.002}, {"target": "B3GALT6 (UniProt Q96L58)", "log2 fold change": 0.137}, {"target": "C8orf37 (UniProt Q96NL8)", "sequence (Q96NL8 whole entry, looked up)": "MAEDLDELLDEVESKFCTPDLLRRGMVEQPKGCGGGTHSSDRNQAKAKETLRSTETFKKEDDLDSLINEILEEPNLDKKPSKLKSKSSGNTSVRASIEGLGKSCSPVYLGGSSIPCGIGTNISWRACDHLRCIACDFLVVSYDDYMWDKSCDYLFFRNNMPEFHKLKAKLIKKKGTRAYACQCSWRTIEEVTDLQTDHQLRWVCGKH", "log2 fold change": -0.01}, {"target": "ATXN2 (UniProt F8WB05)", "log2 fold change": -0.025}, {"target": "BCORL1 isoform 3 (UniProt Q5H9F3)", "log2 fold change": 0.235}, {"target": "CDKN1B (UniProt P46527)", "sequence (P46527 whole entry, looked up)": "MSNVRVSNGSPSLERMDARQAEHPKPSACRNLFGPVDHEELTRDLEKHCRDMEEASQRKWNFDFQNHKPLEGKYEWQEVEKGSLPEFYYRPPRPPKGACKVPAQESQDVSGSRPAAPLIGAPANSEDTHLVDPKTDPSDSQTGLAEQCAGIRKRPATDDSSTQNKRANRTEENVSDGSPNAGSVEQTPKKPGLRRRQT", "log2 fold change": -0.122}, {"target": "ATG4D (UniProt Q86TL0)", "log2 fold change": 0.084}, {"target": "AUH (UniProt Q13825)", "sequence (Q13825 whole entry, looked up)": "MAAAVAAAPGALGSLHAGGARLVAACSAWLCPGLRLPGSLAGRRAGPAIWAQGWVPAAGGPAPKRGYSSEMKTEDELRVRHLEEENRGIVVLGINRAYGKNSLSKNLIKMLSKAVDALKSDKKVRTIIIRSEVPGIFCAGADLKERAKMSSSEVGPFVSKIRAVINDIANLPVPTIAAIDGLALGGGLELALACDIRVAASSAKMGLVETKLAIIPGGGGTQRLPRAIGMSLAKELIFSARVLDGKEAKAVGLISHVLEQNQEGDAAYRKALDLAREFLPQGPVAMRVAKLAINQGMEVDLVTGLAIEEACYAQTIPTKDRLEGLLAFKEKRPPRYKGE", "log2 fold change": -0.018}, {"target": "CDK2 (UniProt P24941)", "log2 fold change": 0.005}, {"target": "CCDC85B (UniProt Q15834)", "sequence (Q15834 whole entry, looked up)": "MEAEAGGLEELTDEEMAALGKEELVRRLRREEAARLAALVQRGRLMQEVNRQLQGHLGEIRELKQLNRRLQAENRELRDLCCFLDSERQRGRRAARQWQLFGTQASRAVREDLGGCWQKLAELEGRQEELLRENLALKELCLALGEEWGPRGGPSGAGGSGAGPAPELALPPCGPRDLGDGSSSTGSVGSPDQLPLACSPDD", "log2 fold change": 0.044}, {"target": "ATF7IP2 (UniProt Q5U623)", "sequence (Q5U623 whole entry, looked up)": "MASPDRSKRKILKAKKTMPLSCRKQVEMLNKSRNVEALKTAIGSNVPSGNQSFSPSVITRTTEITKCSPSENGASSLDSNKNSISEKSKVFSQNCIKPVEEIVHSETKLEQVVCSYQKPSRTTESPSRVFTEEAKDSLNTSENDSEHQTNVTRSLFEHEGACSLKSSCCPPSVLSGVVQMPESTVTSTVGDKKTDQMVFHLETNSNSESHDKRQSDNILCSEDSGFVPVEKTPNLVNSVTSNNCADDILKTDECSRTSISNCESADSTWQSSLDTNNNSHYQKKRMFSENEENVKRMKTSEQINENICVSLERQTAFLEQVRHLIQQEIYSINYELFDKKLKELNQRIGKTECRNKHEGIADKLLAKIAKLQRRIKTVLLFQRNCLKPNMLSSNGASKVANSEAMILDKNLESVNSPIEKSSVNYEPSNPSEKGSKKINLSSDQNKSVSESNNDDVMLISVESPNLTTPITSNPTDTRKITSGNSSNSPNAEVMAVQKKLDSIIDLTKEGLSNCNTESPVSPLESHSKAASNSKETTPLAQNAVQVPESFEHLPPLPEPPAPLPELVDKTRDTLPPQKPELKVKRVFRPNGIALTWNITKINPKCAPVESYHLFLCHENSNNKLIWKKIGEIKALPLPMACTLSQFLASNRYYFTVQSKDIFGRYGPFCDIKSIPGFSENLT", "log2 fold change": 0.001}, {"target": "C3AR1 (UniProt Q16581)", "log2 fold change": -0.033}, {"target": "ATPSCKMT (UniProt Q6P4H8)", "log2 fold change": 0.001}, {"target": "CDC14A isoform 2 (UniProt Q9UNH5)", "log2 fold change": 0.083}, {"target": "CCP110 (UniProt O43303)", "log2 fold change": 0.107}, {"target": "C16orf70 (UniProt Q9BSU1)", "sequence (Q9BSU1 whole entry, looked up)": "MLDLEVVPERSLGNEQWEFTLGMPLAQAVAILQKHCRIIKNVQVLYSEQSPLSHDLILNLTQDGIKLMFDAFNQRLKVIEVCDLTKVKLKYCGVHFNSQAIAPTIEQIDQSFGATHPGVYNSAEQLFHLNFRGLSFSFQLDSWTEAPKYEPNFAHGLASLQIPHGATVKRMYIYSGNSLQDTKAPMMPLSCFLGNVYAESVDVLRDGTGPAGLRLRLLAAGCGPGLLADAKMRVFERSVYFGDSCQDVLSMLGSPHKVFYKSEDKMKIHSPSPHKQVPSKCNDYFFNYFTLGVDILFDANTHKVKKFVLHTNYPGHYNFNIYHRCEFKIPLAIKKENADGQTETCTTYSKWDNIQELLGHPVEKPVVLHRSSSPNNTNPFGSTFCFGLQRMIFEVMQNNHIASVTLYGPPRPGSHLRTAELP", "log2 fold change": -0.005}, {"target": "C8orf88 (UniProt P0DMB2)", "sequence (P0DMB2 whole entry, looked up)": "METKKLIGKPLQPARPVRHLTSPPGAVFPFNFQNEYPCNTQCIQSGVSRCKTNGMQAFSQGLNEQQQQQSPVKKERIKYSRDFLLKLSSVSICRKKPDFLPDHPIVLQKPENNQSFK", "log2 fold change": -0.011}, {"target": "CDKL5 (UniProt O76039)", "log2 fold change": -0.002}, {"target": "CENPV (UniProt Q7Z7K6)", "log2 fold change": -0.077}, {"target": "CDAN1 (UniProt H3BPZ6)", "log2 fold change": 0.056}, {"target": "BICRA (UniProt Q9NZM4)", "sequence (Q9NZM4 whole entry, looked up)": "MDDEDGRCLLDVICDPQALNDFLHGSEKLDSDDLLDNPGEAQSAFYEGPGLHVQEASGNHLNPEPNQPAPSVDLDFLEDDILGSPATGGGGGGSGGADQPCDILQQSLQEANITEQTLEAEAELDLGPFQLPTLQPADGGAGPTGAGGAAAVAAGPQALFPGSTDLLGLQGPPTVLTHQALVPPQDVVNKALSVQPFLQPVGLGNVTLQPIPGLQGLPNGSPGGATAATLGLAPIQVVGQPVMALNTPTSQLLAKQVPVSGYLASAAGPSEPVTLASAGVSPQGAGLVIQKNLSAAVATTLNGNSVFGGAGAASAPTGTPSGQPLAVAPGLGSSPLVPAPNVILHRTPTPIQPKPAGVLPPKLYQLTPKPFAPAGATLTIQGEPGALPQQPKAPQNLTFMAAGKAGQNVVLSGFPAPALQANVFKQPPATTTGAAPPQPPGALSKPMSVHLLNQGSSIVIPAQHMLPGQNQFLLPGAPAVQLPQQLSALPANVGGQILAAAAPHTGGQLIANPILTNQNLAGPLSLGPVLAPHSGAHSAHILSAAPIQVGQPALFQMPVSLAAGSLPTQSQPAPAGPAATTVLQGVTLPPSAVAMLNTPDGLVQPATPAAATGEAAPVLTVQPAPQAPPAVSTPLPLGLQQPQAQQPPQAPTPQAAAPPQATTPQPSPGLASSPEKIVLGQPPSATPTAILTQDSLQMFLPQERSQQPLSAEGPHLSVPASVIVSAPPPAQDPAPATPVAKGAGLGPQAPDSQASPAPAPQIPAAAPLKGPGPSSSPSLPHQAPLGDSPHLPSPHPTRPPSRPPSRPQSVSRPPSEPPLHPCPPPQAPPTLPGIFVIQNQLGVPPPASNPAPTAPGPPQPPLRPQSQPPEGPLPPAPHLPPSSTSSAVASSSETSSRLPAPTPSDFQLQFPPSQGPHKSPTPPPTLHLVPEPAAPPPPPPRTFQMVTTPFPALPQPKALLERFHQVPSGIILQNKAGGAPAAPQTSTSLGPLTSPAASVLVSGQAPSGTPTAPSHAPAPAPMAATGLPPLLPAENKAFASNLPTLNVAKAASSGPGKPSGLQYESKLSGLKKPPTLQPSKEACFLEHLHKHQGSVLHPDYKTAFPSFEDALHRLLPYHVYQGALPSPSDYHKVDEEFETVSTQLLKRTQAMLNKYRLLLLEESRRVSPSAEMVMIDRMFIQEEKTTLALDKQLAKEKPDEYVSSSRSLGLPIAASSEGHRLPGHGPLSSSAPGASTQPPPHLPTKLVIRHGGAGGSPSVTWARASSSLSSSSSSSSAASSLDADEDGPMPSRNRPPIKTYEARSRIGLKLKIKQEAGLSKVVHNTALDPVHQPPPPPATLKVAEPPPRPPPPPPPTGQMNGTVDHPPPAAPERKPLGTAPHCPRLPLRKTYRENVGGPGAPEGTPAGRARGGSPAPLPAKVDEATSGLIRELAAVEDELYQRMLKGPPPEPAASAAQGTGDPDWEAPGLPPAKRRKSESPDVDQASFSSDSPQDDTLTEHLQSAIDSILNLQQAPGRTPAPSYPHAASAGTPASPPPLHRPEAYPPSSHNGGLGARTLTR", "log2 fold change": -0.004}, {"target": "BRAF (UniProt P15056)", "log2 fold change": 0.018}, {"target": "CCDC130 (UniProt P13994)", "log2 fold change": -0.183}, {"target": "CEP295 isoform 3 (UniProt Q9C0D2)", "log2 fold change": -0.038}, {"target": "ATE1 (UniProt O95260)", "log2 fold change": -0.093}, {"target": "BTK isoform 2 (UniProt Q06187)", "sequence (Q06187 whole entry, looked up)": "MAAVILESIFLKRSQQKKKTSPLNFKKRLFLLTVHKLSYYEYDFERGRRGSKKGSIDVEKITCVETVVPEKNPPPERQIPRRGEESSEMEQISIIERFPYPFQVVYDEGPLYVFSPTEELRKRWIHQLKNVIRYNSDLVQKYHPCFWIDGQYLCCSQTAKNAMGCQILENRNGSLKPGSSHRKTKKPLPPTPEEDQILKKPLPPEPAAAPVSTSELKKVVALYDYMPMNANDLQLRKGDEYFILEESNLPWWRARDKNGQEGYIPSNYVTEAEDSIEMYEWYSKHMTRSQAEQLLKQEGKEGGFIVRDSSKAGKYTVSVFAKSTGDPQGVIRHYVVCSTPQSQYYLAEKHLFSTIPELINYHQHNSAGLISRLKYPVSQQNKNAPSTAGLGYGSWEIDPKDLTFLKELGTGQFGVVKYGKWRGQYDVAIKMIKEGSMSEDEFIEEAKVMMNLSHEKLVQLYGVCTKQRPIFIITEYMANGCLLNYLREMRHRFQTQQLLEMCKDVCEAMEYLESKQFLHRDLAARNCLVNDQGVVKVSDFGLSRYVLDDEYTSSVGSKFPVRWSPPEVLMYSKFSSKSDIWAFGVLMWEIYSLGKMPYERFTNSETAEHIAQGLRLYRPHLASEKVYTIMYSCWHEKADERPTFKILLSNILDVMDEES", "log2 fold change": "0.294 (active)"}]}, {"compound": "NC(=O)c1cnc(N[C@@H]2CCCC[C@@H]2N)nc1Nc1cccc(-n2nccn2)c1", "assay": "log2 fold change, soluble protein after heating vs DMSO (PISA); higher = thermal stabilisation; K562 lysate, 10 uM; active = over 0.2 and 3.5 SD of the protein, either way, in both replicates (recomputed)", "outline": "as §1", "values": [{"target": "CACUL1 (UniProt Q86Y37)", "log2 fold change": -0.1}, {"target": "CAPNS1 (UniProt K7ES78)", "log2 fold change": 0.053}, {"target": "CAPNS1 (UniProt U3KPR7)", "log2 fold change": -0.214}, {"target": "BTRC (UniProt Q9Y297)", "log2 fold change": 0.059}, {"target": "C8orf37 (UniProt Q96NL8)", "log2 fold change": 0.298}, {"target": "ATXN2 (UniProt F8WB05)", "log2 fold change": 0.025}, {"target": "CDKN1B (UniProt P46527)", "log2 fold change": -0.035}, {"target": "AUH (UniProt Q13825)", "log2 fold change": 0.193}, {"target": "CDK2 (UniProt P24941)", "log2 fold change": 0.067}, {"target": "CCDC85B (UniProt Q15834)", "log2 fold change": -0.225}, {"target": "ATF7IP2 (UniProt Q5U623)", "log2 fold change": 0.036}, {"target": "CARHSP1 (UniProt H3BNU9)", "log2 fold change": -0.059}, {"target": "CDC14A isoform 2 (UniProt Q9UNH5)", "log2 fold change": 0.101}, {"target": "C16orf70 (UniProt Q9BSU1)", "log2 fold change": -0.001}, {"target": "CDKL5 (UniProt O76039)", "log2 fold change": 0.069}, {"target": "CANX (UniProt D6RHJ3)", "log2 fold change": -0.103}, {"target": "BICRA (UniProt Q9NZM4)", "log2 fold change": 0.054}, {"target": "BRAF (UniProt P15056)", "log2 fold change": 0.007}, {"target": "C6orf120 (UniProt Q7Z4R8)", "sequence (Q7Z4R8 whole entry, looked up)": "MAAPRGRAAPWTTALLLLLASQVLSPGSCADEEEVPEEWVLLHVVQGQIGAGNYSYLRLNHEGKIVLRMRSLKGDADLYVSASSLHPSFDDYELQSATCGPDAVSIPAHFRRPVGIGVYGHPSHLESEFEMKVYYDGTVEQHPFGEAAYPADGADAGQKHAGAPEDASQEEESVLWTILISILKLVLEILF", "log2 fold change": 0.017}, {"target": "C18orf25 isoform 2 (UniProt Q96B23)", "log2 fold change": 0.01}, {"target": "CEP295 isoform 3 (UniProt Q9C0D2)", "log2 fold change": 0.14}, {"target": "ATE1 (UniProt O95260)", "log2 fold change": 0.026}, {"target": "BTK isoform 2 (UniProt Q06187)", "log2 fold change": 0.032}, {"target": "CCAR2 (UniProt G3V119)", "log2 fold change": -0.015}]}, {"compound": "NC1(c2ccc(-c3nc4ccn5c(=O)[nH]nc5c4cc3-c3ccccc3)cc2)CCC1", "assay": "log2 fold change, soluble protein after heating vs DMSO (PISA); higher = thermal stabilisation; K562 lysate, 10 uM; active = over 0.2 and 3.5 SD of the protein, either way, in both replicates (recomputed)", "outline": "as §1", "values": [{"target": "CACUL1 (UniProt Q86Y37)", "log2 fold change": -0.028}, {"target": "CAPNS1 (UniProt K7ES78)", "log2 fold change": -0.099}, {"target": "B3GALT6 (UniProt Q96L58)", "log2 fold change": -0.174}, {"target": "BTRC (UniProt Q9Y297)", "log2 fold change": 0.031}, {"target": "C8orf37 (UniProt Q96NL8)", "log2 fold change": 0.029}, {"target": "ATXN2 (UniProt F8WB05)", "log2 fold change": -0.394}, {"target": "BCORL1 isoform 3 (UniProt Q5H9F3)", "log2 fold change": -0.091}, {"target": "CDKN1B (UniProt P46527)", "log2 fold change": 0.045}, {"target": "AUH (UniProt Q13825)", "log2 fold change": -0.066}, {"target": "CDK2 (UniProt P24941)", "log2 fold change": -0.012}, {"target": "CCDC85B (UniProt Q15834)", "log2 fold change": 0.188}, {"target": "ATF7IP2 (UniProt Q5U623)", "log2 fold change": -0.127}, {"target": "CCP110 (UniProt O43303)", "log2 fold change": 0.055}, {"target": "C16orf70 (UniProt Q9BSU1)", "log2 fold change": 0.009}, {"target": "CAD (UniProt H7BZB3)", "log2 fold change": "0.551 (active)"}, {"target": "C8orf88 (UniProt P0DMB2)", "log2 fold change": 0.084}, {"target": "BICRA (UniProt Q9NZM4)", "log2 fold change": -0.382}, {"target": "CDCA8 (UniProt Q53HL2)", "log2 fold change": -0.051}, {"target": "CCDC130 (UniProt P13994)", "log2 fold change": 0.259}, {"target": "C6orf120 (UniProt Q7Z4R8)", "log2 fold change": 0.041}, {"target": "C18orf25 isoform 2 (UniProt Q96B23)", "log2 fold change": -0.071}, {"target": "CEP295 isoform 3 (UniProt Q9C0D2)", "log2 fold change": 0.046}, {"target": "BTK isoform 2 (UniProt Q06187)", "log2 fold change": -0.049}]}]}
